In the supplement of paper PMC12645437, “Orthogonal IMiD-Degron Pairs Induce Selective Protein Degradation in Cells” (ACS Chemical Biology, 2025):
Over roughly 8,300 sequences, “log2 fold change of degron read counts, EGFP-low vs EGFP+ sorted cells (limma voom), compound-induced degradation” has its median near -1.1; the highest 2% begin near 3.2. The sample as a whole holds a higher share of the highest values than the screen did.

Biological target: T1, CRBN, Q96SW2
T1 chain: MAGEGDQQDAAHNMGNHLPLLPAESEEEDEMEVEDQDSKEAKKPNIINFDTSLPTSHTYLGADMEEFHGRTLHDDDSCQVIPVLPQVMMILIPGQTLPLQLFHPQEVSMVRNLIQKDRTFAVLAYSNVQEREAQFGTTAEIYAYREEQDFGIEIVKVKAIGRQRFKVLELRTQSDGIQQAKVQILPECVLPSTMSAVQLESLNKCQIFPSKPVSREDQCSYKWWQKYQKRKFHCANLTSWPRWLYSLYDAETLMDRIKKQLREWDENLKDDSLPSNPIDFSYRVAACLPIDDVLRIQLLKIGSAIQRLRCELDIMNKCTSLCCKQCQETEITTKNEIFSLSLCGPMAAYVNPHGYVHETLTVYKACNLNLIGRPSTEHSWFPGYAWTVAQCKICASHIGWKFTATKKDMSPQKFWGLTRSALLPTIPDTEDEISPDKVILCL
Assay: log2 fold change of degron read counts, EGFP-low vs EGFP+ sorted cells (limma voom), compound-induced degradation; higher = more compound-induced degradation of the degron-EGFP fusion; degrons are variants of IKZF1/3 zinc finger 2; compound dose not given here
Settings: Jurkat, 18 h

[1] = compound: compound 19 (5-tert-butyl-thalidomide)
[2] = compound: compound 22 (5-morpholino-thalidomide)
[3] = compound: compound 33 (diphenyl IMiD analogue)
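Also: pooled lentiviral library of zinc finger degron-EGFP fusions in mCherry-positive Jurkat cells, FACS-sorted after compound exposure, with degron abundance counted by next-generation sequencing.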

| Sequence | log2 fold change of degron read counts [1] | log2 fold change of degron read counts [2] | log2 fold change of degron read counts [3] | log2 fold change of degron read counts (compound: thalidomide) |
| --- | --- | --- | --- | --- |
| FQCDVCGAAFTQKGNLLRHIKL [46F_47Q_49D_50V_52G_53A_54A_55F_67L_, Q9UKT9] | 0.909 | 1.9 | 0.606 | 2.84 |
| FMCEQCGATFTQKGNLLRHIKL [46F_47M_49E_50Q_52G_53A_54T_55F_67L_, Q9UKT9] | -2.84 | -2.15 | 0.0969 | -1.3 |
| FLCPICGHCFTQKGNLLRHIKL [46F_47L_49P_50I_52G_53H_54C_55F_67L_, Q9UKT9] | -2.45 | -2.17 | -1.87 | -1.49 |
| FECPICGRGFTQKGNLLRHIKL [46F_47E_49P_50I_52G_53R_54G_55F_67L_, Q9UKT9] | -1.82 | -2.41 | -0.354 | 0.562 |
| FVCEICGAAFTQKGNLLRHIKL [46F_47V_49E_50I_52G_53A_54A_55F_67L_, Q9UKT9] | 1.93 | 2.89 | 2.35 | 3.15 |
| FICEICGAAFTQKGNLLRHIKL [46F_47I_49E_50I_52G_53A_54A_55F_67L_, Q9UKT9] | 0.759 | 2.95 | 2.44 | 3.09 |
| FQCEICGAAFTQKGNLLRHIKL [46F_47Q_49E_50I_52G_53A_54A_55F_67L_, Q9UKT9] | 2.89 | 2.79 | 2.34 | 3.64 |
| FYCEICGAAFTQKGNLLRHIKL [46F_47Y_49E_50I_52G_53A_54A_55F_67L_, Q9UKT9] | 3.59 | 3.59 | 2.92 | 1.64 |
| FECPICGHSFTQKGNLLRHIKL [46F_47E_49P_50I_52G_53H_54S_55F_67L_, Q9UKT9] | -2.78 | -2.96 | -1.75 | -1.65 |
| FYCEQCGATFTQKGNLLRHIKL [46F_47Y_49E_50Q_52G_53A_54T_55F_67L_, Q9UKT9] | 0.368 | 2.41 | 0.941 | -1.4 |
| FSCEICGAYFTQKGNLLRHIKL [46F_47S_49E_50I_52G_53A_54Y_55F_67L_, Q9UKT9] | 2.46 | 1.44 | 1.69 | 0.848 |
| FHCPVCGACFTQKGNLLRHIKL [46F_47H_49P_50V_52G_53A_54C_55F_67L_, Q9UKT9] | 2.42 | 2.44 | 2.11 | 0.528 |
| FQCPQCGACFTQKGNLLRHIKL [46F_47Q_49P_50Q_52G_53A_54C_55F_67L_, Q9UKT9] | -1.4 | 0.844 | 0.805 | 3.26 |
| FNCPVCGACFTQKGNLLRHIKL [46F_47N_49P_50V_52G_53A_54C_55F_67L_, Q9UKT9] | 1.6 | 0.504 | 1 | -0.0222 |
| FVCPQCGACFTQKGNLLRHIKL [46F_47V_49P_50Q_52G_53A_54C_55F_67L_, Q9UKT9] | -1.94 | -0.402 | 0.593 | 0.301 |
| FWCPVCGACFTQKGNLLRHIKL [46F_47W_49P_50V_52G_53A_54C_55F_67L_, Q9UKT9] | 3.4 | 3.44 | 2.56 | 1.36 |
| FYCNVCGACFTQKGNLLRHIKL [46F_47Y_49N_50V_52G_53A_54C_55F_67L_, Q9UKT9] | 1.86 | 2.44 | 1.12 | -0.449 |
| FLCPVCGACFTQKGNLLRHIKL [46F_47L_49P_50V_52G_53A_54C_55F_67L_, Q9UKT9] | 0.241 | -0.146 | 1.72 | 1.62 |
| FYCPVCGACFTQKGNLLRHIKL [46F_47Y_49P_50V_52G_53A_54C_55F_67L_, Q9UKT9] | 3.26 | 3.4 | 2.69 | 1.29 |
| FKCPVCGACFTQKGNLLRHIKL [46F_47K_49P_50V_52G_53A_54C_55F_67L_, Q9UKT9] | -0.716 | -1.95 | -2.51 | -0.832 |
| FQCPVCGACFTQKGNLLRHIKL [46F_47Q_49P_50V_52G_53A_54C_55F_67L_, Q9UKT9] | 0.553 | 2.77 | 2.39 | 3.46 |
| FKCPQCGACFTQKGNLLRHIKL [46F_47K_49P_50Q_52G_53A_54C_55F_67L_, Q9UKT9] | -2.36 | -3 | -3.29 | -2.34 |
| LDCPICGFWCTQKGNLLRHIKL [46L_47D_49P_50I_52G_53F_54W_55C_67L_, Q9UKT9] | -0.559 | -0.625 | 0.68 | 1.33 |
| FACPVCGAVFTQKGNLLRHIKL [46F_47A_49P_50V_52G_53A_54V_55F_67L_, Q9UKT9] | 3.09 | 1.74 | 1.78 | 0.502 |
| FYCPQCGAMFTQKGNLLRHIKL [46F_47Y_49P_50Q_52G_53A_54M_55F_67L_, Q9UKT9] | 0.518 | 0.45 | 0.601 | -1.06 |
| FCCNVCGAWFTQKGNLLRHIKL [46F_47C_49N_50V_52G_53A_54W_55F_67L_, Q9UKT9] | -1.92 | -1.43 | -1.27 | -1.34 |
| FICEVCGADFTQKGNLLRHIKL [46F_47I_49E_50V_52G_53A_54D_55F_67L_, Q9UKT9] | -2.24 | -0.906 | -0.571 | 0.184 |
| FTCDVCGAMFTQKGNLLRHIKL [46F_47T_49D_50V_52G_53A_54M_55F_67L_, Q9UKT9] | -1.4 | -0.892 | -0.371 | -0.84 |
